In the library only some 19% were active in any assay of this set; here they are far more common.
TDP1 cell noCPT = qHTS for Inhibitors of human tyrosyl-DNA phosphodiesterase 1 (TDP1): qHTS in cells in absence of CPT | hit rate 15% among 420,000 | DT40 Tdp1-/- hTDP1 cells, no CPT, ATP luminescence, 48 h | Potency, µM (top dose mostly 46.2 µM), for inactives: at the highest dose activity change, negative = growth inhibition, usual class: inhibitors | AID 686978, 2013; also: potency is read from the fitted curve at half-maximal effect; nearly all actives have a fitted effect of over 55% in size
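Stably hTDP1-transfected Tdp1-null chicken DT40 cells were treated with library compounds minus camptothecin and grown for at least 48 hr at 37 °C, after which cellular ATP was quantified by luminescence.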
Giardia kill = kills Giardia lamblia; Giardia lamblia trophozoite viability; activity change, % at 7.66 µM, hits read low; hit rate 0.15% among 340,000; in the data active = activity change below about -80%; inconclusive = between about -30% and that limit;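 also: parasites exposed to compound for two days anaerobically before the ATP read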
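Trophozoites 100 cells/well + cpd; 48 hrs, 37 deg C, anaerobic. ATPLite 1-Step added, 15-30 min RT, luminescence read (ATP-based viability).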
TDP1 block = TDP1 (human) enzyme inhibition | AID 485290 | Potency, µM (titrated, usually from 130 µM), inactives show at the top dose activity change, negative = inhibition, most hits filed as inhibitors | recombinant TDP1, AlphaScreen DNA substrate cleavage | Q9NUW8 | hit rate 0.28% among 350,000; also: potency is read from the fitted curve at half-maximal effect; nearly all actives have a fitted effect of over 40% in size
Target sequence (Q9NUW8 whole entry, looked up): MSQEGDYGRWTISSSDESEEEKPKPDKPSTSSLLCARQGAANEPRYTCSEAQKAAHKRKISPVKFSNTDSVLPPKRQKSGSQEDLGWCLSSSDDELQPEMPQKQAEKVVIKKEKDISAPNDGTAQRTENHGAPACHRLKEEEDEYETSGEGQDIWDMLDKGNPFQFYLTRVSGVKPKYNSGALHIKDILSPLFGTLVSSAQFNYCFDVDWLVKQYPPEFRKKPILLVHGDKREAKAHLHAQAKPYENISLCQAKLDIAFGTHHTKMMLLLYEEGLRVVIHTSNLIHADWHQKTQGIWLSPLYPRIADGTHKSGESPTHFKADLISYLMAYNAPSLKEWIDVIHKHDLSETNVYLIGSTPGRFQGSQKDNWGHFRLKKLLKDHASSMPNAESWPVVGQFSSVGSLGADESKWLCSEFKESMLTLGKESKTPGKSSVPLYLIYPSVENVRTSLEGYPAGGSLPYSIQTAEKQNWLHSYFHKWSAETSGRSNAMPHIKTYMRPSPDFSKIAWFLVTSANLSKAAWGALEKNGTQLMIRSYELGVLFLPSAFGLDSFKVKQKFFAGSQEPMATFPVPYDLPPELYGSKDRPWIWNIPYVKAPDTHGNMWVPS
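Steps: enzyme plus compound, 15 min RT; add biotin/phosphotyrosine-FITC oligonucleotide (15 nM final), react 5 min; add donor/acceptor beads (10 ug/ml final), 10 min; read AlphaScreen. Tdp1 at 1 nM final.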
IL-1B inflam inh = inflammasome signaling inhibition, IL-1 beta readout. THP-1 LPS/ATP IL-1B secretion, AlphaLISA, 16 h; hits give low values. activity change, % at 57.5 µM. hit rate 4.7% among 360,000. AID 743279; in the data active = activity change below about -50%; inconclusive = mostly about -30% to -49%
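THP-1 cells pretreated 1 hr with compounds (up to 57.5 uM final), then stimulated with LPS (250 ng/mL final) plus ATP (1.25 mM final); secreted IL-1B measured by AlphaLISA after 16 hr, decreased signal indicating inhibition.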
TDP1 cell CPT = growth inhibition of DT40 Tdp1-/-;hTDP1 cells with camptothecin (screen for TDP1 inhibitors) | hit rate 12% among 420,000 | chicken DT40 Tdp1-/-;hTDP1 cells + 20 nM CPT, ATP luminescence, 48 h | Potency, µM (titrated, usually from 46.2 µM), inactives show at the highest dose activity change, negative = growth inhibition, usual class: inhibitors; also: potency is read from the fitted curve at half-maximal effect; nearly all actives have a fitted effect of over 55% in size
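Cell growth measured by CellTiter-Glo luminescence after a minimum 48 h, 37 C compound exposure with 20 nM CPT in Tdp1-knockout DT40 cells stably expressing hTDP1, seeded 400/well; qHTS titration format.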
ELG1 repair inh = ELG1-dependent DNA repair inhibition; hit rate 2.3% among 330,000; HEK293T ELG1-luciferase reporter, luminescence, 16 h; DNA damage induced by 5-fluorouridine; Potency, µM (top dose mostly 46.1 µM), for the others: at the highest dose activity change, negative = inhibition, usual class: inhibitors; AID 504467; also: potency is read from the fitted curve at half-maximal effect; nearly all actives have a fitted effect of over 55% in size
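In this reporter screen, reduction of luminescence relative to DMSO vehicle indicated activity. Compounds and 5-fluorouridine were added together to 2,000 cells per well, incubated for 16 hr at 37 °C, then developed with ONE-Glo.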
* = called active by the depositor; ? = inconclusive; . = no result shown; [ ] = remark or other dose. Unless noted, calls follow the shape of the dose curve; as a rule, active = well fitted curve in the direction sought with a large enough effect; inconclusive = small, poorly fitted or top-dose-only effect, or another doubt; inactive = no such curve, though single readings can be large; an effect the other way counts as inactive or inconclusive. % is scaled to controls: 0 for no effect and ±100 for the full control effect.

SMILES | TDP1 cell noCPT | Giardia kill | TDP1 block | IL-1B inflam inh | TDP1 cell CPT | ELG1 repair inh
COc1ccc(NC(=O)C(=O)N2N=C(C(C)C)CC2(O)C(F)(F)F)cc1 (stereo not given) | 5µM* | 7 | 6% | -12 | 5.8µM* | -3%
COc1ccc(S(=O)(=O)NCc2ccco2)cc1NC(=O)c1ccccc1 | ? | -8 | 13% | -12 | ? | -9%
CC(C)COc1ccc(C(=O)NCC2OCCc3ccccc32)cc1 (stereo not given) | 15µM* | . | 7%[12.3 µM] | . | ? | .
CCOc1ccccc1CNC(=O)CCn1ccc2cc(S(=O)(=O)N3CCC(C)CC3)ccc21 | 12µM* | . | 6% | . | 9.2µM* | .
Cc1ccc(SCC(=O)Nc2ccc(-c3nc4ccccc4[nH]3)cc2)cc1 | ? | -1 | 0% | 18 | ? | 9%
Cc1ccc(SCC(=O)Nc2ccc(S(=O)(=O)Nc3nccs3)cc2)cc1 | 3.7µM* | -4 | 5% | -11 | ? | 3%
CCC[C@@H]1C[C@@]1(CCC)[C@@H](NP(=O)(c1ccccc1)c1ccccc1)c1ccc(C(=O)OC)cc1 | 16µM* | -16 | 3% | -3 | ? | -20%
COc1ccc(Cl)cc1NC(=O)C1CCN(S(=O)(=O)c2ccc(F)cc2)CC1 | 18µM* | . | . | . | ? | .
COc1ccc(-c2[nH][nH]c(=O)c2NC(=O)c2ccc(C)cc2)cc1 | 13% | . | . | 38 | -19% | .
COc1cc2c(cc1OC)C(c1ccc(Cl)cc1)N(c1cccc(C#N)c1)C(=O)C2 (stereo not given) | ? | . | 4% | . | 23µM* | .
Cc1cccc(C(=O)Nc2ccc(NC(=O)c3ccccc3)cc2)c1 | ? | -7 | . | -58* | ? | -15%
CCN(CC(=O)Nc1ccccc1OC)C(=O)C1CCCC1 | -6% | 8 | 0% | 2 | -24% | 16%
NC(=O)c1sc2nc(-c3ccccc3)c3c(c2c1N)CCCC3 | 16µM* | 8 | 4% | 8 | ? | -9%
CC(C)(C)C1CCc2c(sc(NC(=O)c3ccco3)c2C(N)=O)C1 (stereo not given) | ? | -4 | -3% | -22 | ? | ?
COc1ccc(O)c(CN2CCC3(CC2)c2ccccc2[C@@H](NC(=O)c2cccc(F)c2)[C@@H]3OC)c1 | 16µM* | . | . | . | -6%[9.04 µM] | .
CN(C)c1ccc(O)c2c1CC1CC3[C@@H](N(C)C)C(=O)C(C(N)=O)C(=O)[C@]3(O)C(=O)C1C2=O (stereo not given in full) | 4.1µM* | 11 | . | -20 | 6.5µM* | 1%
Cc1cc(C)nc(NS(=O)(=O)c2ccc(NC(=O)Cc3ccccc3F)cc2)n1 | -7% | 9 | . | 7 | 4% | -7%
COc1ccccc1NC(=O)Nc1nc(CC(=O)N2CCN(c3ccc(F)cc3)CC2)cs1 | ? | -15 | 3% | -9 | ? | 16µM*
O=[N+]([O-])c1ccc(S(=O)(=O)NN=CCCc2ccccc2)cc1 | -3% | 14 | . | 1 | 14% | .
COc1cc(NC(=O)c2cccs2)ccc1NC(=O)Cc1ccccc1 | -5% | 3 | 4%[56.1 µM] | -17 | 0% | ?
CCOc1ccc(CCNC(=O)c2cccc(S(=O)(=O)N3CCCCC3)c2)cc1OCC | 7.3µM* | -12 | -6% | -30 | 13µM* | ?
CC(C)C(=O)c1cc2c(cc1NC(=O)Nc1cccc3ccccc13)OCCO2 | . | . | 2% | . | . | 23µM*
CN(Cc1ccccc1)C(=O)c1cccc(NC(=O)Cc2ccc(NC(=O)C3CCN(C(=O)C4CCC4)CC3)cc2)c1 | 23µM* | -4 | . | -3 | ? | .
COc1ccc(N(CC(=O)Nc2cc(C)ccc2C)S(=O)(=O)c2c(C)[nH]c(=O)[nH]c2=O)cc1 | 6% | 5 | 3% | 40 | 0% | 9%
O=C(CSc1nc2ccccc2o1)Nc1ccc(Cl)cc1 | 3% | -3 | -4% | 0 | -7% | ?
SMILES | TDP1 cell noCPT | Giardia kill | TDP1 block | IL-1B inflam inh | TDP1 cell CPT | ELG1 repair inh
COc1cccc(CCN2C(=O)C(=O)N([C@@H](CNCc3ccccc3)Cc3ccccc3F)C[C@@H]2C(C)(C)C)c1 | -76% | 5 | . | ? | ? | 0%
O=C(NN=C1CCCC1)c1cc(O)cc(O)c1 | -2% | 2 | 18µM* | 6 | 9% | ?
CNC(=O)N(c1ccccc1)c1ccccc1 | 3% | 25 | 5% | 21 | 6% | 10%
CN1CCN(C(=O)c2cccc(COc3cc(Cl)ccc3Cl)c2)CC1 | 22µM* | -6 | 2% | -14 | ? | ?
CC(=O)N1CCCc2cc(S(=O)(=O)N3CCCC(C(=O)Nc4cccc(Cl)c4C)C3)ccc21 (stereo not given) | ? | . | 0% | . | 16µM* | .
COc1ccc(-n2c(C)cc(-c3cn4cccc(C)c4n3)c2C)cc1 | ? | -5 | 7% | 28 | ? | ?
O=C(N/N=C/c1ccc([N+](=O)[O-])o1)C(O)c1ccccc1 (stereo not given) | 6.5µM* | -84* | . | -7 | 8.2µM* | ?
C=C(C)Cn1c(N2CCCC2)nc2c1c(=O)n(C)c(=O)n2C | ? | 12 | 2% | 8 | ? | -9%
CN1CCN(C(=O)c2ccc(-n3cccn3)nc2)CC1 | 0% | -30 | 12% | 6 | -1% | 8%
CN1CCN(C(=S)c2ccc(OCC(=O)Nc3cccc(C(F)(F)F)c3)cc2)CC1 | 9.2µM* | 0 | 0% | ? | 21µM* | 18µM*
CNC(=O)C1Cc2c(-c3cccc(F)c3)ccnc2O1 (stereo not given) | 4% | . | . | 17 | -11% | .
Cc1ccc(C(=O)N/C(=C\C=C\c2ccccc2)C(=O)NCc2ccco2)cc1 | -14% | 4 | 8% | -2 | -6% | -20%
CCOC(=O)c1cnn(-c2ccc(OC)cc2)c1C1CCN(C(=O)OC(C)(C)C)CC1 | 26µM* | . | -2% | . | ? | .
Cc1cccc(Oc2nc(-c3ccccc3)cc(C)c2S(C)(=O)=O)c1C | ? | -13 | -3% | -12 | ? | ?
